Values without a mark were called inactive. The rule behind the calls is not given here.

Chain of Pantothenate synthetase (Mycobacterium tuberculosis (strain ATCC 25618 / H37Rv)) (P9WIL5 whole entry, looked up): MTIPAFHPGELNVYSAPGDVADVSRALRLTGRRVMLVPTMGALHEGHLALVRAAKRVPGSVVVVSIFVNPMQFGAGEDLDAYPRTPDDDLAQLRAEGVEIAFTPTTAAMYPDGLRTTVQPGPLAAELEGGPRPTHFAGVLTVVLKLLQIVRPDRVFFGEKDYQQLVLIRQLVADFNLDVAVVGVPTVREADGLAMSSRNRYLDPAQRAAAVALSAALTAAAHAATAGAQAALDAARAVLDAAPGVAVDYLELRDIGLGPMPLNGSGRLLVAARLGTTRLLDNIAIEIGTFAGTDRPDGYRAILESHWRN

The assay has as its target Pantothenate synthetase (Mycobacterium tuberculosis (strain ATCC 25618 / H37Rv)) (UniProt P9WIL5). The assay is described as follows: Coupled enzyme confirmation of inhibitors against recombinant Mtb PanC (AID 375).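 Note: 0% = full reaction with vehicle and 100% = no enzyme background.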 The conditions noted are these: coupled enzyme assay; at 10 µM, stronger effect = higher value.
Turning to `CC1(C)Cc2c(sc3ncnc(N)c23)CO1`, the inhibition is 14%.
As for `Clc1ss/c(=N\c2ccccn2)c1Cl`, the figure is 0%; as for `Cn1c(/C(C#N)=C/Nc2ccccn2)nc2ccccc21`, 0%; as for `Cc1occc1C(=O)N1CCN(c2ncccn2)CC1`, 6%.
Take `COc1ccc(Cc2noc(-c3ccc(C)cc3)n2)cc1`: the inhibition is 0%.
For `COc1ccc(OC)c(NC(=O)CSc2nc3ccccc3c(=O)n2CCNC(C)=O)c1` the value was 0%.
For `N#C/C(=C\c1ccc(O)c(O)c1)C(=O)NCCCc1ccccc1` the value was 0%.
For `O=C(O)c1cccc(NC(=O)C2C3C=CC(C3)C2C(=O)OCC(F)(F)C(F)F)c1` (centres undefined) the value was 5%.
In the case of `CC(=O)N1CCN(C(=O)COc2ccc(Br)cc2)CC1`, the inhibition was 0%.
In the case of `Cc1cc(C(=O)N2CCN(c3ncccn3)CC2)cs1`, the inhibition was 4%.
For `CCCCC[C@H](O)/C=C/[C@@H]1[C@@H](CCCCCCC(=O)O)[C@@H](O)C[C@H]1O` the value was 0%; for `Cc1cc(NC(=O)C2CCCC2)nc2c1c(=O)oc1ccccc12`, 12%.
As for `O=C(CN1C(=O)c2cccc3cccc1c23)Nc1ccccc1C(=O)NCc1ccco1`, the figure is 0%.
For `CCCCc1cc(=O)oc2c(CN3CCCC3)c(O)c(Cl)cc12` the value was 7%; for `CC(C)CC(c1nnnn1C(C)(C)C)N1CCN(C2CCCC2)CC1` (centres undefined), 0%.
Consider `CC[C@H](C)C(=O)O[C@H]1C[C@@H](C)C=C2C=C[C@H](C)[C@H](CC[C@@H]3C[C@@H](O)CC(=O)O3)[C@H]21`, for which the inhibition was 5%.
For `Oc1ccc2[nH]cnc2c1CN1CCCCC1` the value was 0%; for `COc1ccccc1C(=O)Nc1ccccc1C(=O)N1CCCC1`, 1%; for `CCNCCNC(=O)c1c(O)c2ccccc2n(CC)c1=O`, 0%.
As for `c1cc2c(cc1C1=Nn3c(nnc3C3CCCCC3)SC1)OCO2`, the figure is 0%.
For `CCn1c(SCC(=O)Nc2cc(NC(C)=O)ccc2OC)nnc1-c1ccccn1` the value was 2%; for `COC(=O)c1sccc1NC(=O)c1ccncc1`, 6%.
As for `O=C(c1cc(-c2ccco2)nn1-c1cccc(Cl)c1)N1CCCCC1`, the inhibition is 8%.
As for `CCOc1cc(N2CCOCC2)c(OCC)cc1NC(=O)CSc1cccc[n+]1[O-]`, the figure is 3%.

(Values after PubChem BioAssay.)
